Data as given in PubChem BioAssay (Tox21).
Inconclusive results are not listed. Active and inactive are the calls of the source. Calls come from the whole dose curve; as a rule, active = well fitted cell-killing curve with a large enough effect in the repeat runs; inconclusive = weak or mixed curves, or effect the other way; inactive = no such curve, though single readings can be large or run the other way.

Assay: qHTS assay to identify small molecule antagonists of the vitamin D receptor (VDR) signaling pathway - cell viability counter screen (AID 743225); note: nearly all actives have a fitted effect of over 50% in size
Conditions: VDR-bla HEK293T viability, CellTiter-Glo luminescence, 16 h; series mostly up to 61 µM
Excerpt: U.S. Tox21 Program National Center for Advancing Translational Sciences [NCATS] NIH Chemical Genomics Center [NCGC] U.S. Environmental Protection Agency [EPA] National Institutes of Environmental Health Sciences [NIEHS] National Toxicology Program [NTP] U.S. Food and Drug Administration [FDA] Tox21 Assay Overview: The vitamin D receptor (VDR), a member of nuclear hormone receptor superfamily, plays a critical role in calcium homeostasis and bone metabolism. It is also involved in cell differentiation and growth, and thrombogenicity. To identify the compounds that inhibit VDR signaling, the VDR-UAS-bla HEK 293T cell line (Invitrogen, Carlsbad, CA, USA) containing a beta-lactamase reporter gene under the control of an upstream activator sequence (UAS) was used to screen the Tox21 10K compound library. The cytotoxicity of the Tox21 compound library against the VDR-bla cell line was tested in parallel by measuring the cell viability using CellTiter-Glo assay (Promega, Madison, WI) in the same wells.
Tox21 Assay Protocol Summary: VDR-bla cells were dispensed at 2,000 cells/5 uL of assay medium per well into black wall/clear-bottom 1536-well plates using a Multidrop Combi (Thermo Fisher Scientific, Waltham, MA) dispenser. After the assay plates were incubated at a 37C and 5% CO2 for 4 h, 23 nL of compounds dissolved in DMSO, positive controls or DMSO only was transferred to the assay plate by a Pintool station (Kalypsys, San Diego, CA), followed by addition of 1 uL of 1-alpha, 25-Dihydroxy Vitamin D3 (3 nM, final concentration in the wells) using a Bioraptr Flying Reagent Dispenser (FRD) workstation (Beckman Coulter, Indianapolis, IN). The plates were incubated at 37C and 5% CO2 for 16 h, and then 1 uL of LiveBLAzerTM B/G FRET substrate was added using a Bioraptr FRD. The plates were incubated at room temperature for 2 h and fluorescence intensity was measured by an Envision plate reader (PerkinElmer, Shelton, CT). For cell viability readout that measures cytotoxicity, 3 ul/well of CellTiter-Glo reagent was added into the assay plates using a Bioraptr FRD. After 30 min incubation at room temperature, the luminescence intensity in the plates was measured using a ViewLux plate reader (PerkinElmer).

Row | SMILES | outcome
1 | COC(=O)c1cc(Cl)cc(Cl)c1 | inactive
2 | C=CCSSCCC | inactive
3 | CC/C=C\CCOC(=O)c1ccccc1O | inactive
4 | CC1=NN(c2ccc(S(=O)(=O)O)cc2)C(=O)C1 | inactive
5 | OC1(c2ccc(Cl)cc2)CCNCC1 | inactive
6 | O=C1CCC(=O)N1Cl | inactive
7 | CCC(=O)c1c(O)cc(O)cc1O | inactive
8 | C=C(C)c1cccc(C(C)(C)N=C=O)c1 | inactive
9 | CN(C)CCCCl | inactive
10 | CC(O)CC(C)O (stereo not given) | inactive
11 | OC1OCCOC1O (stereo not given) | inactive
12 | O=NN(CCCl)C(=O)NC1CCCCC1 | inactive
13 | C=Cc1ccc(C(C)(C)C)cc1 | inactive
14 | C=C(C)[C@@H]1CC=C(C)CC1 | inactive
15 | Cc1c(C(=O)c2c[nH]n(C)c2=O)ccc(S(C)(=O)=O)c1C1=NOCC1 | inactive
16 | CC(O)COC(C)(C)C (stereo not given) | inactive
17 | CC(C)C[C@@H]1[C@H](c2ccccc2)OC(=O)N1CCCN1CCCCCC1 | inactive
18 | C=C(C)[C@@H]1CC=C(C)C(=O)C1 | inactive
19 | OC[C@H]1O[C@@H](O[C@@H]2[C@@H](CO)O[C@](O)(CO)[C@H]2O)[C@H](O)[C@@H](O)[C@H]1O | inactive
20 | CCO | inactive

Row | SMILES | outcome
21 | CNCCS(=O)(=O)O | inactive
22 | CC(=O)c1cc(C)oc1C | inactive
23 | CCOCCOCC | inactive
24 | C=CC(=O)OCC1CCCO1 (stereo not given) | inactive
25 | N#Cc1cscn1 | inactive
26 | CN1C[C@@H]2C[C@H]1CN2c1cc2c(cc1F)c(=O)c(C(=O)O)cn2C1CC1 | inactive
27 | O=C(O)c1cc2ccccc2nc1C(=O)O | inactive
28 | CCCCSCCCC | inactive
29 | CC(C)(C)NC[C@H](O)COc1cccc2c1CCCC2=O | inactive
30 | c1ccc(-c2nn[nH]n2)cc1 | inactive
31 | N#CCC(=O)NN | inactive
32 | CC1=C(O)C(=O)C(C)O1 (stereo not given) | inactive
33 | O=C(CN1CCNCC1)NC1CCCCC1 | inactive
34 | C=CCCCC | inactive
35 | Cc1ccc2c(c1)C(=O)c1ccccc1C2=O | inactive
36 | CN(C)CC/C=C1/c2ccccc2COc2ccc(CC(=O)O)cc21 | inactive
37 | C=CCN1C[C@H](C(=O)N(CCCN(C)C)C(=O)NCC)C[C@@H]2c3cccc4[nH]cc(c34)C[C@H]21 | inactive
38 | O=C(O)CONC(=O)c1ccccc1 | inactive
39 | N[C@@H](CSCCCO)C(=O)O | inactive
40 | CC1=C(C(=O)O)N2C(=O)[C@@H](NC(=O)[C@H](N)c3ccccc3)[C@H]2SC1 | inactive
